# TDP1 block: qHTS Assay for Inhibitors of Tyrosyl-DNA Phosphodiesterase (TDP1); Tyrosyl-DNA phosphodiesterase 1 (Homo sapiens), Q9NUW8; 350,000 tested, 0.28% active; recombinant TDP1, AlphaScreen DNA substrate cleavage; AID 485290, 2010; Potency, µM (highest dose often 130 µM), inactives show at the top dose activity change, negative = inhibition, most hits filed as inhibitors; note: potency is the fitted concentration of half-maximal effect; % is set by controls: 0 for no effect and ±100 for the full control effect; nearly all actives have a fitted effect of over 40% in size
#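 Tdp1 1 nM final; 15 min RT w/ cpd; substrate 15 nM, 5 min; beads 10 ug/ml, 10 min; AlphaScreen read. Neg ctrl: no enzyme.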
# BAZ2B block: qHTS Assay for Inhibitors of BAZ2B. Bromodomain adjacent to zinc finger domain protein 2B (Homo sapiens), Q9UIF8. AlphaScreen BAZ2B-H3K14Ac peptide displacement. Potency, µM (top dose mostly 114 µM), without a hit: top-dose activity change, negative = inhibition, actives largely listed as inhibitors. 360,000 tested, 4.4% active; note: potency is the fitted concentration of half-maximal effect; % is set by controls: 0 for no effect and ±100 for the full control effect; nearly all actives have a fitted effect of over 60% in size
#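 AlphaScreen displacement of biotin-H3(5-23)K14Ac peptide (50 nM final) from BAZ2B (50 nM final) in PBS pH 7.4, 0.01% Tween-20; complex preformed 30 min RT, then compounds (top 110 uM) 30 min RT, beads 20 min dark.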
# JMJD2A Tudor inh: qHTS Assay for Inhibitors of JMJD2A-Tudor Domain. Lysine-specific demethylase 4A (Homo sapiens), O75164. AlphaScreen JMJD2A-Tudor / H3K4me3 peptide binding. Potency, µM (doses to about 114 µM), without a hit: at the highest dose activity change, negative = inhibition, most hits filed as inhibitors. 390,000 tested, 4.4% active. AID 504339, 2011; note: potency is the fitted concentration of half-maximal effect; % is set by controls: 0 for no effect and ±100 for the full control effect; nearly all actives have a fitted effect of over 50% in size
# Target sequence (O75164 whole entry, looked up, the tested form may be a part): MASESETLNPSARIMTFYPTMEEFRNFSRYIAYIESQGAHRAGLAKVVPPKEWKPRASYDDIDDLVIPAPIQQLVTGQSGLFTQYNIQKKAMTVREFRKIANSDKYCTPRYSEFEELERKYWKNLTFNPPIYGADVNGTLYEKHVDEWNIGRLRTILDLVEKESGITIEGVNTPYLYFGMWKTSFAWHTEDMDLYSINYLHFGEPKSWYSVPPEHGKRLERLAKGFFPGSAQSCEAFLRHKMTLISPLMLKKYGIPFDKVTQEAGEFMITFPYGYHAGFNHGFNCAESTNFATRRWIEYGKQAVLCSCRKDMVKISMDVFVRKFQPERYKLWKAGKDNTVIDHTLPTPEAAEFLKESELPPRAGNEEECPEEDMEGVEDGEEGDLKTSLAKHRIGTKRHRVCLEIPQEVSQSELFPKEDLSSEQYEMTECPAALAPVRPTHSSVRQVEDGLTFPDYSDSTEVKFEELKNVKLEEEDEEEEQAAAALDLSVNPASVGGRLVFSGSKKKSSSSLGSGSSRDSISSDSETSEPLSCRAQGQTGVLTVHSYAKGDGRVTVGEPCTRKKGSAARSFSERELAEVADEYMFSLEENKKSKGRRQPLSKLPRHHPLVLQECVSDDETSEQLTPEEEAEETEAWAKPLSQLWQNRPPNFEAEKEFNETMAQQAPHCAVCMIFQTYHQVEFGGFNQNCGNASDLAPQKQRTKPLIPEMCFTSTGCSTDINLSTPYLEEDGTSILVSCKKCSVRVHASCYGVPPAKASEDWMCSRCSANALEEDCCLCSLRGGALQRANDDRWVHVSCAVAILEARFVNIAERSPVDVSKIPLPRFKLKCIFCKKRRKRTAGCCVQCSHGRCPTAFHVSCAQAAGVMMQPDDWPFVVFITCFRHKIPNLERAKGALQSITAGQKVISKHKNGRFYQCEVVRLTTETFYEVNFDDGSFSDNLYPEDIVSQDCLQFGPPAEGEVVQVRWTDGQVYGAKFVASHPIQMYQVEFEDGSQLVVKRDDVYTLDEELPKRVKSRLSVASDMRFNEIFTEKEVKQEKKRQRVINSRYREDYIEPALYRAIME
# Six1-Eya2 inh: qHTS Assay for Inhibitors of the Six1/Eya2 Interaction. Homeobox protein SIX1 (Homo sapiens) + Protein phosphatase EYA2 (Homo sapiens), …. AlphaScreen GST-Six1/His-Eya2 binding, biochemical; hits give low values. activity change, % (concentration not given with the values). 360,000 tested, 0.56% active; in the data active = activity change below about -65%; inconclusive = mostly about -30% to -63%; note: % is set by controls: 0 for no effect and ±100 for the full control effect
#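 GST-Six1 + His-Eya2 (5X stock: 250/500 nM); Tris pH 8.0, 300 mM NaCl, 0.05% BSA, 0.02% Tween 20; GSH donor/Ni acceptor beads; 1 h 37 °C dark; AlphaScreen readout.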
# HP1b binding inh: HTS for Inhibitors of HP1-beta Chromodomain Interactions with Methylated Histone Tails. 390,000 tested, 0.56% active. Chromobox protein homolog 1 (Homo sapiens), P83916. Potency, µM (titrated, usually from 114 µM), for inactives: at the top dose activity change, negative = inhibition, actives largely listed as inhibitors. AlphaScreen HP1-beta / biotin-H3K9me3 peptide binding; note: potency is the fitted concentration of half-maximal effect; nearly all actives have a fitted effect of over 70% in size
#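 Compound inhibition of the preformed complex between 50 nM HP1-beta and 50 nM biotinylated H3K9me3 peptide was read by AlphaScreen. Buffer was PBS pH 7.4 with 0.01% Tween-20. Incubations ran 30 min at room temperature, with 10 ug/mL donor/acceptor beads.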
# CtBP-E1A inh: qHTS Assay for Inhibitors of the CtBP/E1A Interaction; AID 651724, 2012; CtBP / adenovirus E1A interaction (AlphaScreen); activity change, % (test concentration not listed); AlphaScreen GST-E1A/His-CtBP binding, 1536-well; hits give low values; 340,000 tested, 0.49% active; in the data active = activity change below about -65%; inconclusive = mostly about -30% to -63%; note: % is set by controls: 0 for no effect and ±100 for the full control effect
#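 In 5 uL wells, 23 nL compound meets equimolar GST-E1A and His-CtBP (5X stock 125 nM each) for 2 h, 37 °C. Beads (5X, 50 ug/mL) then 1 h, 37 °C, dark.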
# * marks the source's active call; other numbers are inactive results; ? = inconclusive; . = no result given; [ ] = dose if it differs, or a comment. Shown are actives, neighbours in structure and some others; about 5.3% of the full set was active somewhere. Unless noted, calls come from the whole dose curve; as a rule, active = well fitted inhibition curve with a large enough effect; inconclusive = small, poorly fitted or top-dose-only effect; inactive = no such curve, though single readings can be large or run the other way.
SMILES,TDP1 block,BAZ2B block,JMJD2A Tudor inh,Six1-Eya2 inh,HP1b binding inh,CtBP-E1A inh
CCc1ccc(N2CCn3c2nc2c3c(=O)n(Cc3cccc(C)c3)c(=O)n2C)cc1,-1%,-3%,-3%,.,17%,.
CC(=O)c1cccc(NC(=O)c2ccc(C(=O)Nc3cccc(C(C)=O)c3)nc2)c1,3%,?,20µM*,6,14%,3
Cc1cc(OCCOCCNC(C)C)cc(C)c1Cl,.,79µM*,3.2µM*,23,-18%,31
COc1c(O)cc2oc(-c3ccc(O)cc3)cc(=O)c2c1O,15%,-21%,-20%,-26,26%,?
Cc1ccc(Cl)cc1N1CCN(C(=O)c2cc(S(=O)(=O)N3CCCCC3)cn2C)CC1,4%,?,?,.,-1%[57 µM],.
c1ccc(OCCCN2CCCC2)cc1,-11%,79µM*,2.8µM*,2,-45%,3
NNC(=O)c1nc[nH]c1C(=O)Nc1ccccn1,9%,2.5µM*,2.8µM*,-15,38%,.
CCCC(=O)Nc1nc(C)c(-c2csc(Nc3ccc(Cl)cc3)n2)s1,4%,28µM*,?,-14,?,-26
Cc1nnc2sc(SCC(=O)Nc3cccc(Cl)c3)nn2c1=O,8%,40µM*,?,?,57%,-93*
CCOc1ccc(CN(CCc2ccc3c(c2)OCO3)Cc2cc(OC)c(OC)cc2OC)cc1,0%[2.28 µM],28µM*,8.9µM*,.,11µM*,.
NC(=O)CC(NC(=O)Cc1ccc(Br)cc1)c1ccc(NCCN2CCCCC2)c([N+](=O)[O-])c1 (stereo unspecified),.,50µM*,-5%,-8,21%,0
CN(C/C=C/c1ccccc1)C1CCCCC1,-1%,-18%,-13%,5,72%,0
Cc1cccc(NC(=O)CN2C(=O)S/C(=C\c3ccc(O)c([N+](=O)[O-])c3)C2=O)c1,.,?,50µM*,-5,-24%,0
COC(=O)c1nc2n(n1)C(c1cccc(Cl)c1)C(C(=O)Nc1ccccc1OC)=C(C)N2 (stereo unspecified),5%,?,0%,.,41%,.
O=C(N[C@@H]1CC[C@@H](CCn2cc(-c3ccccc3)nn2)O[C@@H]1CO)c1cnccn1,.,.,.,5,.,4
CCC(CC)C(=O)Nc1cc(-c2cccc(C)c2)nn1-c1ccccc1,5%,14%,-6%,.,25%[57 µM],.
O=c1[nH]c2ccc(NS(=O)(=O)c3ccc(F)cc3)cc2s1,5%,3%,-16%,.,11%[57 µM],.
Cc1ccc(NC(=O)c2nccnc2C(=O)O)cc1C,4%,?,-32%,-3,20%,10
COc1ccc(-c2nn3c(-c4cccc(C)c4)nnc3s2)cc1OC,.,.,-18%,-22,41%,-19
Cc1ccc(NS(=O)(=O)c2cc3c(cc2-c2cn[nH]c2)NC(=O)CO3)cc1C,-1%,.,-26%,.,.,.
COc1ccc(/C=N/n2c(-c3n[nH]c4c3CCC4)n[nH]c2=S)cc1OC,9%,-30%,1.4µM*,4,-16%,6
C#CCOCCOCCOCCNc1nc(N2CCOCC2)nc(N2CCN(C(=O)CCCCCCCCCCNC(=O)[C@@H](CCSC)n3cc(CCO)nn3)CC2)n1,3%,-5%,-32%,-8,10%,-25
FCCCOc1ccc(-c2nccc(-c3ccccn3)n2)cc1,.,75%,80%,21,166%,.
CCn1c(-c2ccc(N(C)C)cc2)nc2ccccc21,6%,50µM*,-31%,-9,11%,7
C/C(=N\NC(=O)c1ccccc1Cl)c1ccccn1,.,32µM*,56µM*,-91*,30%,.
Clc1ccccc1CNCC1CCC(CNCc2ccccc2Cl)CC1 (stereo unspecified),-8%[56.1 µM],.,.,.,.,.
CC(=O)Nc1ccc(OCc2cccc(-c3nc4ccccc4c(=O)n3Cc3ccco3)c2)cc1,0%,.,56µM*,.,.,.
Cc1cc(C)cc(NC(=O)c2ccc(Cn3nc(C)c(Cl)c3C)o2)c1,9%[56.1 µM],5%,-6%,-1,32%,2
